Potency, activity change, negative = inhibition and outcome data for 6 compounds are collected here from PubChem BioAssay (NCATS).

Results filed as inconclusive are left out. The source made the active and inactive calls. Unless noted, the call rests on the fitted dose curve; in most records, active means well fitted curve in either direction with a large enough effect (not every such curve was filed as active); inconclusive means small, poorly fitted or top-dose-only effect, or another doubt; inactive means flat fitted curve, though single readings scatter. A value given as a limit tells only on which side of the number the result lay.

Sequence of Cytochrome P450 1A2 (Homo sapiens) (P05177 whole entry, looked up): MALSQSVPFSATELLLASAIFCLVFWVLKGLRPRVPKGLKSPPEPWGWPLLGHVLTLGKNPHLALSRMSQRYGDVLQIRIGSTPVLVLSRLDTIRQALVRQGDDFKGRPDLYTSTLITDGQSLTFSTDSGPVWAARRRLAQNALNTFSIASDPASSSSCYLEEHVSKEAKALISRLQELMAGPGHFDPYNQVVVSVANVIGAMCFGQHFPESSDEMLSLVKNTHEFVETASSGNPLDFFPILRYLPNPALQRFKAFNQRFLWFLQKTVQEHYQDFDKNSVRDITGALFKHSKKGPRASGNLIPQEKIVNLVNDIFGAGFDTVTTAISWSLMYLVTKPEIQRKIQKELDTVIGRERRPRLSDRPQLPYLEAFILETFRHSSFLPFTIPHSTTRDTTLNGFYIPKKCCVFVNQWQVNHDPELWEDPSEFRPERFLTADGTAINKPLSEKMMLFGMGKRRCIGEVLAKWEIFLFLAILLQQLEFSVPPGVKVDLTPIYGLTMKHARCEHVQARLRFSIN
Sequence of Lysosomal acid glucosylceramidase (Homo sapiens) (P04062 whole entry, looked up): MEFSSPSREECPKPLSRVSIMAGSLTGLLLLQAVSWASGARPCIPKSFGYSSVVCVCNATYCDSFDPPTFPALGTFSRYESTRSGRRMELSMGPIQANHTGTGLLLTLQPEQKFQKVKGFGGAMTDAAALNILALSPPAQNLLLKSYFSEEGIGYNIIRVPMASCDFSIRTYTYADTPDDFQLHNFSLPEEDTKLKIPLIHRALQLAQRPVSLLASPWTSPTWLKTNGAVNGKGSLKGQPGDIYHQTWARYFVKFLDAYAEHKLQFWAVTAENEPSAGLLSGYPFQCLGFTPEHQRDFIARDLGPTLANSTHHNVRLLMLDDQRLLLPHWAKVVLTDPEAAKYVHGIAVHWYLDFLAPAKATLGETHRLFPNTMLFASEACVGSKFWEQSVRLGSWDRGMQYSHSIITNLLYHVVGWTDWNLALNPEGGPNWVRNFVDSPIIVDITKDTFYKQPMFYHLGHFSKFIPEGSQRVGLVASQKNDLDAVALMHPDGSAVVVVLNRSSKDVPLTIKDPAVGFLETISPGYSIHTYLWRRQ

The first assay deals with Lysosomal acid glucosylceramidase (Homo sapiens) (UniProt P04062). Nature of the assay: Glucocerebrosidase-p2 (AID 348; in the data active means potency below about 10 µM; further: potency means the concentration at half of the fitted maximal effect). To be noted: purified GBA, blue fluorogenic substrate, 40 min. In a few lines:
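Compounds titrated from 0.6 nM upwards against 0.2 nM enzyme in pH 5.9 citric acid/KH2PO4, taurocholate, tween-20; blue fluorogenic substrate 80 uM, 40 min room temperature, stopped and read Ex 365/Em 440 for AC50.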
Take `COc1cccc(Nc2ncc3nc(-c4cc(F)cc(F)c4)c(=O)n(CCC#N)c3n2)c1`: the Potency is > 11.4 µM (inactive).
Regarding `CN(C)c1ncc2nc(CCc3ccccc3)c(=O)n(-c3ccccc3)c2n1`, the Potency was > 11.4 µM (inactive).
Take `CCNc1ncc2nc(-c3cccs3)c(=O)n(CCC#N)c2n1`: the Potency is > 11.4 µM (inactive).

System in a further assay: not listed separately
The assay is described as follows: AP1 Signaling Pathway (AID 357).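 Further: ME-180 reporter cells stimulated with EGF at its EC50 level; on the % scale 0 is the no-effect control and ±100 the full control effect.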 To be noted: ME-180 AP-1-bla reporter, EGF-induced, beta-lactamase ratio, 5 h; at 7.69 µM (top of the series) unless noted. In a few lines:
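Beta-lactamase reporter under AP-1 response element, ME-180 background. Stimulus: EC50 EGF. Compound exposure 5 h, 37 °C. Detection: CCF4, 2.5 h RT, 460/530 nm. Values: AC50 from titration.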
Take `CCNc1ncc2nc(-c3cccs3)c(=O)n(CCC#N)c2n1`: the activity change, negative = inhibition is -3.58% (inactive).
`CC(=O)N1CCC2(CCCN(c3ccc(-c4ccccc4)cc3)C2)CC1`: the activity change, negative = inhibition is -10.1% (inactive).
With `CN1CC=C2C(C#N)=C(N)C(C#N)(C#N)[C@H](c3cccc(Cl)c3)C2C1` (some centres undefined), the activity change, negative = inhibition is -16.2% [at 17.2 µM] (inactive).

A further assay concerns the target Cytochrome P450 1A2 (Homo sapiens) (UniProt P05177). The assay is described as follows: p450-cyp1a2 (AID 410; calls by dose curve; further: potency means the concentration at half of the fitted maximal effect). To be noted: recombinant CYP1A2, luciferin-ME demethylation, luminescence; series mostly up to 57 µM. In a few lines: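 20nM CYP1A2 with 100uM Luciferin-ME (at Km) in 100mM KPO4; compound preincubated 10 min, NADPH regeneration added, 60 min at room temperature. Luciferin quantified by luminescence after detection reagent; normalized to 57 uM furafylline.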
As to `CN(C)c1ncc2nc(CCc3ccccc3)c(=O)n(-c3ccccc3)c2n1`, the Potency was 0.794 µM (active).
As for `CCNc1ncc2nc(-c3cccs3)c(=O)n(CCC#N)c2n1`, the Potency was 3.16 µM (active).
As for `COc1cccc(Nc2ncc3nc(-c4ccc(F)cc4)c(=O)n(CCC#N)c3n2)c1`, the Potency was 3.98 µM (active).

System in the next assay: not listed separately
The assay is described as follows: NFAT Signaling Pathway (AID 444).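 Further: carbachol stimulus at about its EC50 of 1 µM final; on the % scale 0 is the no-effect control and ±100 the full control effect.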 To be noted: Jurkat NFAT-bla M1, carbachol, beta-lactamase ratio, 5 h; at 7.69 µM (top of the series) unless noted. In a few lines: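 Jurkat cells carrying an NFAT-driven β-lactamase reporter and co-transfected muscarinic M1 receptor were treated with compound plus carbachol (1 uM final, an EC50 level) for 5 h at 37 °C. CCF4 loading followed for 1 h at RT; 460/530 nm ratio gave %activity.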
As for `CN(C)c1ncc2nc(CCc3ccccc3)c(=O)n(-c3ccccc3)c2n1`, the activity change, negative = inhibition is 12.7% (inactive).
For `CCNc1ncc2nc(-c3cccs3)c(=O)n(CCC#N)c2n1`, the activity change, negative = inhibition was -2.96% (inactive).
In the case of `CC(=O)N1CCC2(CCCN(c3ccc(-c4ccccc4)cc3)C2)CC1`, the activity change, negative = inhibition was -24.3% (inactive).
With `COc1cccc(Nc2ncc3nc(-c4ccc(F)cc4)c(=O)n(CCC#N)c3n2)c1`, the activity change, negative = inhibition was -6.29% (inactive).

System in a further assay: not listed separately
Nature of the assay: Stat Signaling Pathway (AID 446).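 Further: ME-180 cervical cancer cells given 40 pM IL-6 alongside compound; SIE-controlled beta-lactamase reporter measured as 460/530 nm FRET emission ratio; on the % scale 0 is the no-effect control and ±100 the full control effect.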 To be noted: ME-180 SIE beta-lactamase reporter, IL-6 stimulated, 5 h; series mostly up to 7.69 µM. In a few lines: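 ME-180 cells carrying a SIE-driven beta-lactamase reporter are stimulated with 40 pM IL-6 for 5 h at 37C in the presence of compound. The 460/530 nm FRET substrate ratio is read after 2.5 h at RT. Data are normalised to 300 pM IL-6 and to 125 nM JAK inhibitor controls.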
For the compound `COc1cccc(Nc2ncc3nc(-c4cc(F)cc(F)c4)c(=O)n(CCC#N)c3n2)c1`, the outcome was inactive.
`CN(C)c1ncc2nc(CCc3ccccc3)c(=O)n(-c3ccccc3)c2n1`: the result was inactive.
On the same count and under the same terms, for `CCNc1ncc2nc(-c3cccs3)c(=O)n(CCC#N)c2n1` the value was “inactive”; for `CC(=O)N1CCC2(CCCN(c3ccc(-c4ccccc4)cc3)C2)CC1`, “inactive”.
As to `CN1CC=C2C(C#N)=C(N)C(C#N)(C#N)[C@H](c3cccc(Cl)c3)C2C1` (some centres undefined), the outcome was inactive.
For `COc1cccc(Nc2ncc3nc(-c4ccc(F)cc4)c(=O)n(CCC#N)c3n2)c1`, the compound was called inactive.

For another assay, the target named is Glucocorticoid receptor (Homo sapiens) (UniProt P04150). Nature of the assay: GR-GFP Redistribution (AID 450;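 active means compounds whose dose series gives a full or clear partial fitted curve of increased nuclear translocation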; further: potency means the concentration at half of the fitted maximal effect). To be noted: U2OS GR-GFP nuclear translocation, laser cytometry, 2 h.
Sequence of Glucocorticoid receptor (Homo sapiens) (P04150 whole entry, looked up): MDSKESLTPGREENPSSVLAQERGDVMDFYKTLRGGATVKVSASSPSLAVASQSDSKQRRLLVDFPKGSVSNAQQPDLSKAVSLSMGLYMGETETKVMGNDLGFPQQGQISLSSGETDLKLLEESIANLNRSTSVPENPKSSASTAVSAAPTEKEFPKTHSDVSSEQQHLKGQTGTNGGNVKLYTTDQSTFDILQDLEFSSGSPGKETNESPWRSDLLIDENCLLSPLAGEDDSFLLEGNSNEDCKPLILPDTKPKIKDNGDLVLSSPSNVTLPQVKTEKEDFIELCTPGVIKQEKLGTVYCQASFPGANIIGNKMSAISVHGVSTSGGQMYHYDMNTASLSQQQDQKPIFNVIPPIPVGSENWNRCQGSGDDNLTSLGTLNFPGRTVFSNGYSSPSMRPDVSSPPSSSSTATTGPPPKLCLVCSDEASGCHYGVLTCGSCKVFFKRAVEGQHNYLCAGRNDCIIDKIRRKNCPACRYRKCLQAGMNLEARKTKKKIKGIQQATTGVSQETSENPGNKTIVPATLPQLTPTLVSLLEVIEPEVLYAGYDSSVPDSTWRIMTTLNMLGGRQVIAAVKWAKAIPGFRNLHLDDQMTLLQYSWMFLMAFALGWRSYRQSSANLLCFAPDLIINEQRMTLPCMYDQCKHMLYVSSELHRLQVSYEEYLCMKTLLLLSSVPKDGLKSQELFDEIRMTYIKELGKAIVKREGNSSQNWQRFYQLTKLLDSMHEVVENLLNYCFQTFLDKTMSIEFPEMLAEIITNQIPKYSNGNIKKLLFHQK
Take `COc1cccc(Nc2ncc3nc(-c4cc(F)cc(F)c4)c(=O)n(CCC#N)c3n2)c1`: the Potency is > 9.22 µM (inactive).
For the compound `CN(C)c1ncc2nc(CCc3ccccc3)c(=O)n(-c3ccccc3)c2n1`, the Potency is > 9.22 µM (inactive).
Turning to `CCNc1ncc2nc(-c3cccs3)c(=O)n(CCC#N)c2n1`, the Potency is > 9.22 µM (inactive).
Still for that read-out and setting: in the case of `CN1CC=C2C(C#N)=C(N)C(C#N)(C#N)[C@H](c3cccc(Cl)c3)C2C1` (some centres undefined) it was > 20.6 µM (inactive); in that of `COc1cccc(Nc2ncc3nc(-c4ccc(F)cc4)c(=O)n(CCC#N)c3n2)c1`, > 9.22 µM (inactive).
